The supplement of paper PMC10498489
About 330 (14%) of roughly 2,300 compounds showed activity. Not all results are given here. Unmarked numbers belong to inactive results.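 How the source made its calls: active = median modified Z-score above 1.96; inactive = 1.96 or below.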

tested on: HepG2 Srxn1-GFP reporter cells (+30 nM CDDO-Me); experiment: Srxn1-GFP intensity median modified Z-score relative to plate median; higher = stronger NRF2 / oxidative stress reporter activation, active = hit call of the paper; details: 10 µM; exposure time: 24h
Summary of the method: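 Values give the median, over replicates, of the modified Z-score of GFP intensity on each plate. HepG2 Srxn1-GFP BAC reporter cells were co-treated for 24 h with an NRF2 activator at 30 nM and compound at 10 μM (≤0.1% DMSO) in three replicate plates, then analysed per cell for cytoplasmic GFP on confocal images with at least 100 cells. Scaling used 1.4826 × median absolute deviation.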

Structure (SMILES)	Srxn1-GFP intensity median modified Z-score
Cc1c(C)c(O)c(C(=CCCCCC(=O)O)c2ccccc2)c(C)c1O [euspeclibcmpd470]	-0.366
CCc1[nH]c(=N)[nH]c(=N)c1-c1ccc(Cl)cc1 [euspeclibcmpd259]	1.02
CCCCC/C=C/CCC(=O)N[C@H]1[C@H](Oc2c3cc4cc2Oc2ccc(cc2Cl)[C@@H](O[C@@H]2O[C@H](CO)[C@@H](O)[C@H](O)[C@H]2NC(C)=O)c2[nH]c(O)c(c5ccc(O)c(c5)c5c(OC6O[C@H](CO)[C@@H](O)[C@H](O)[C@@H]6O)cc(O)cc5c(=C(O)O)[nH]c2O)NC(=O)[C@@H]4NC(=O)[C@H]2NC(=O)C(Cc4ccc(c(Cl)c4)O3)NC(=O)[C@H](N)c3ccc(O)c(c3)Oc3cc(O)cc2c3)O[C@H](CO)[C@@H](O)[C@@H]1O (stereo not given in full) [euspeclibcmpd852]	-0.162
N=c1[nH]c(=N)c2nc(-c3ccccc3)c(=N)[nH]c2[nH]1 [euspeclibcmpd304]	-0.346
CC(=O)Oc1ccccc1C(=O)N=c1[nH]cc([N+](=O)[O-])s1 [euspeclibcmpd615]	2.79 (active)
OC[C@H]1O[C@@H](O[C@H]2[C@H](O)[C@@H](O)[C@@H](O)O[C@@H]2CO)[C@H](O)[C@@H](O)[C@@H]1O [euspeclibcmpd2099]	-0.374
Cc1cccc(N(C)C(=S)Oc2ccc3ccccc3c2)c1 [euspeclibcmpd299]	8.23 (active)
O=C1O[C@H](C(O)CO)C(O)=C1O (stereo not given in full) [euspeclibcmpd2046]	-0.841
CCCN(Cc1nnc(-c2cccs2)o1)C(=O)CSc1nnc(-c2cccs2)n1C1CC1	0.54
CC(C)c1ccc2oc3[nH]c(=N)c(C(=O)O)cc3c(=O)c2c1 [euspeclibcmpd492]	1.12
C[C@H]1[C@H](C)CC[C@]2(C(=O)O)CC[C@]3(C)C(=CCC4[C@@]5(C)C[C@@H](O)[C@H](O)[C@@](C)(CO)C5[C@H](O)C[C@]43C)[C@H]12 (stereo not given in full) [euspeclibcmpd1692]	-0.252
O=C(O)Cc1cc(I)c(Oc2ccc(O)c(I)c2)c(I)c1 [euspeclibcmpd1243]	8.98 (active)
O=C(O)CN(CCN(CC(=O)O)CC(=O)O)CC(=O)O	2.26 (active)
C[C@]12CCC3c4ccc(O)cc4CCC3C1C[C@@H](O)[C@@H]2O (stereo not given in full) [euspeclibcmpd2155]	-0.253
O=C1C(CCC(O)c2ccc(F)cc2)[C@@H](c2ccc(O)cc2)N1c1ccc(F)cc1 (stereo not given in full) [euspeclibcmpd714]	1.03
OC[C@H]1O[C@@H](O[C@@H]2[C@@H](CO)O[C@](O)(CO)[C@H]2O)[C@H](O)[C@@H](O)[C@H]1O [euspeclibcmpd170]	0.208
CC1C(=NC(=O)C(NOC(C)(C)C(=O)O)c2csc(=N)[nH]2)C(=O)N1S(=O)(=O)O (stereo not given) [euspeclibcmpd708]	-0.0945
O=[N+]([O-])c1cccc2c[nH]nc12 [euspeclibcmpd1788]	-0.00617
COC1=CC(/C=C/c2ccccc2)OC(=O)C1 (stereo not drawn) [euspeclibcmpd1481]	-0.206
O=C(O)CN(CCN(CC(=O)O)CC(=O)O)CC(=O)O [euspeclibcmpd2457]	-0.0932
